Experimental findings from PubChem BioAssay (NCI) are described below.

The panel holds about 83,000 compounds, 20% with a hit somewhere; the sample as a whole holds those more often.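 A percent growth of 40 corresponds to 60% growth inhibition; 0 means no net growth; -100 means all cells died. Active threshold: below 10.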 Unmarked numbers belong to inactive results. The source made the active and inactive calls.

Test systems include HCT-15 colon; HT29 colon; SNB-75 CNS; SNB-19 CNS; U251 CNS; PC-3 prostate; SK-MEL-5 melanoma; UACC-62 melanoma; LOX IMVI melanoma; SK-MEL-28 melanoma; SK-MEL-2 melanoma; SN12C renal; UO-31 renal; TK-10 renal; ACHN renal; CAKI-1 renal; A498 renal; CCRF-CEM leukemia; MOLT-4 leukemia; EKVX NSCLC.
Common to all, as to assay: NCI-60 one-dose screen, 48 h (100 = growth as untreated, 0 = no growth, -100 = all killed)
Holding throughout (conditions): 10 µM

For the compound `CN1C(=O)/C(=C/c2ccc3ncsc3c2)NC1=NC12CC3CC(CC(O)(C3)C1)C2`, the growth was -7.12% (active) in the experiment on HCT-15 colon; 3.87% (active) in the experiment on HT29 colon; 25.9% in the experiment with SNB-75 CNS; 16.3% in the experiment with SNB-19 CNS; 16.4% in the experiment on U251 CNS; 16.8% in the experiment on PC-3 prostate. For the same compound, the growth in the experiment with SK-MEL-5 melanoma is -90.7% (active); in the experiment on UACC-62 melanoma, -7.72% (active); in the experiment with LOX IMVI melanoma it was -52.8% (active); with SK-MEL-28 melanoma it was -18.4% (active); in the experiment with SK-MEL-2 melanoma, -82.3% (active); in the experiment with SN12C renal, 4.63% (active). Moreover, the growth is -0.057% (active) in the experiment on UO-31 renal; 39.2% in the experiment on TK-10 renal; 0.736% (active) in the experiment with ACHN renal; 8.2% (active) with CAKI-1 renal; -10.5% (active) in the experiment on A498 renal; 5.06% (active) with CCRF-CEM leukemia. The growth in the experiment on MOLT-4 leukemia is 4.59% (active).

Regarding `COc1cccc(/C=C2\N=C(C)N(CCc3ccc(S(N)(=O)=O)cc3)C2=O)c1`, the growth is 105% in the experiment with HCT-15 colon; 108% in the experiment on HT29 colon; 98% with SNB-75 CNS; 95.1% in the experiment on SNB-19 CNS; 99.9% in the experiment with U251 CNS; 98.4% in the experiment with PC-3 prostate. In addition, the growth is 102% in the experiment on SK-MEL-5 melanoma; 94% with UACC-62 melanoma; 97.4% with LOX IMVI melanoma; 105% in the experiment with SK-MEL-28 melanoma; 109% in the experiment with SK-MEL-2 melanoma; 95.6% in the experiment with EKVX NSCLC. For the same compound, the growth was 90.9% in the experiment with UO-31 renal; 97.6% in the experiment on TK-10 renal; 107% in the experiment on ACHN renal; 78.8% with CAKI-1 renal; 101% in the experiment on A498 renal; 96.4% with CCRF-CEM leukemia. In addition, the growth in the experiment on MOLT-4 leukemia is 97.8%.

For the compound `C#Cc1ccc(S(=O)(=O)Nc2cccc(-c3csc(NC(C)=O)n3)c2)cc1`, the growth was 67.1% with HCT-15 colon; 71.4% with HT29 colon; 60.4% with SNB-75 CNS; 83.6% with SNB-19 CNS; 81.8% in the experiment on U251 CNS; 62.3% with PC-3 prostate. The growth in the experiment on SK-MEL-5 melanoma is 43.2%; with UACC-62 melanoma, 48.7%; in the experiment with LOX IMVI melanoma, 54.6%; in the experiment on SK-MEL-28 melanoma, 89.4%; in the experiment on SK-MEL-2 melanoma it was 81.5%; with SN12C renal it was 79%. The growth with UO-31 renal was -81.1% (active); in the experiment on TK-10 renal, 81.7%; in the experiment with ACHN renal it was 82.6%; with CAKI-1 renal, 65.3%; in the experiment with A498 renal, 96%; in the experiment on CCRF-CEM leukemia, 49.5%.

For the compound `CN1CCN(Cc2ccc(C(=O)Nc3cccc(Nc4ccc5c(O)cccc5n4)c3)cc2C(F)(F)F)CC1`, the growth in the experiment with HCT-15 colon is -25.4% (active); with HT29 colon, -50.8% (active); in the experiment with SNB-75 CNS, 33.1%; in the experiment on SNB-19 CNS, -64.3% (active); in the experiment with U251 CNS it was -35.3% (active); in the experiment with PC-3 prostate it was 10.8%. Further, the growth with SK-MEL-5 melanoma was -100% (active); in the experiment with UACC-62 melanoma, -79.9% (active); in the experiment with LOX IMVI melanoma, -100% (active); in the experiment with SK-MEL-28 melanoma, -95% (active); in the experiment on SK-MEL-2 melanoma it was -75.9% (active); in the experiment with SN12C renal, 1.56% (active). The growth in the experiment with UO-31 renal was -20.2% (active); with TK-10 renal, -21% (active); with ACHN renal, -23.4% (active); in the experiment on CAKI-1 renal, -38.3% (active); in the experiment on A498 renal it was -33.2% (active); with CCRF-CEM leukemia, 5.12% (active). Besides, in the experiment on MOLT-4 leukemia, the growth was -2.84% (active).

As to `COc1ccc2[nH]c(O)c(N=NC(=O)COc3ccc(NC(=O)Nc4ccc(Cl)c(Cl)c4)cc3)c2c1`, the growth with HCT-15 colon was 56.1%; in the experiment with HT29 colon it was -88.4% (active); in the experiment on SNB-75 CNS, -37% (active); in the experiment on SNB-19 CNS, 7.22% (active); in the experiment on U251 CNS it was -94.2% (active); in the experiment on PC-3 prostate, -33.4% (active). Further, the growth with SK-MEL-5 melanoma was -56.3% (active); with UACC-62 melanoma, 14.4%; in the experiment on LOX IMVI melanoma, -100% (active); in the experiment on SK-MEL-2 melanoma, 14.5%; with EKVX NSCLC it was 31.9%; in the experiment with SN12C renal, -42% (active). Besides, the growth was 111% with UO-31 renal; 15.5% in the experiment with TK-10 renal; 57% in the experiment on ACHN renal; 60.7% in the experiment with CAKI-1 renal; -1.89% (active) in the experiment on A498 renal; 20.8% in the experiment with CCRF-CEM leukemia.

As for `CCCn1c(=O)c2[nH]c(-c3ccc(OCc4nc5ccc(F)cc5[nH]4)cc3)nc2n(CCC)c1=O`, the growth was 28.7% with HCT-15 colon; 26.7% in the experiment on HT29 colon; -23.5% (active) with SNB-75 CNS; 50.4% in the experiment on SNB-19 CNS; 0.191% (active) with U251 CNS; 36.3% with PC-3 prostate. Also, the growth in the experiment with SK-MEL-5 melanoma is -22.5% (active); in the experiment on UACC-62 melanoma it was 3.86% (active); with LOX IMVI melanoma, -29.3% (active); in the experiment on SK-MEL-28 melanoma, 38%; in the experiment with SK-MEL-2 melanoma, 28.6%; in the experiment with SN12C renal, -20.1% (active). The growth with UO-31 renal was -78.7% (active); with TK-10 renal, -3.59% (active); in the experiment on ACHN renal, -56.6% (active); in the experiment with CAKI-1 renal, 6.55% (active); in the experiment on A498 renal, -85.8% (active); in the experiment on CCRF-CEM leukemia, 44%. Further, in the experiment with MOLT-4 leukemia, the growth was 24.7%.

Regarding `CCN1CCN(c2ccc(NC(=O)Nc3ccc4c(c3F)CCN4c3ccnc(C(=O)NC)c3)cc2C(F)(F)F)CC1`, the growth was -91.1% (active) in the experiment on HCT-15 colon; -79% (active) in the experiment with HT29 colon; -80.8% (active) in the experiment on SNB-75 CNS; -84.3% (active) in the experiment on SNB-19 CNS; -93.8% (active) in the experiment with U251 CNS; 23.4% with PC-3 prostate. The growth in the experiment with SK-MEL-5 melanoma is -100% (active); in the experiment on UACC-62 melanoma it was 95.8%; in the experiment on LOX IMVI melanoma, -99.9% (active); in the experiment on SK-MEL-28 melanoma, -83.6% (active); with SK-MEL-2 melanoma, 99.6%; in the experiment on SN12C renal it was 104%. Besides, the growth was 85.3% in the experiment on UO-31 renal; 118% with TK-10 renal; 54.9% in the experiment with ACHN renal; -87.9% (active) with CAKI-1 renal; 142% with A498 renal; -42.3% (active) with CCRF-CEM leukemia.

For `COc1cc2c3c(n(CCCNC(C)C)c(=O)c2cc1OC)-c1nc2c(cc1C3=O)OCO2`, the growth in the experiment on HCT-15 colon is -87.9% (active); in the experiment on HT29 colon, -65.4% (active); with SNB-75 CNS it was 78.6%; in the experiment with SNB-19 CNS it was 33.2%; with U251 CNS, -76.3% (active); in the experiment with PC-3 prostate, -66.1% (active). Besides, the growth with SK-MEL-5 melanoma was 54.4%; in the experiment with UACC-62 melanoma, 22%; in the experiment with LOX IMVI melanoma, -97.3% (active); in the experiment on SK-MEL-28 melanoma, 49.2%; in the experiment on SK-MEL-2 melanoma it was 128%; in the experiment on SN12C renal, -88.9% (active). The growth was -97% (active) in the experiment on UO-31 renal; 97.2% in the experiment on TK-10 renal; 4.04% (active) in the experiment with ACHN renal; 13.7% in the experiment on CAKI-1 renal; 81.9% in the experiment on A498 renal; 5.05% (active) with CCRF-CEM leukemia. For the same compound, the growth in the experiment on MOLT-4 leukemia is -1.94% (active).
